# From PubChem BioAssay (EPA / NIEHS)
# Active and inactive are the calls of the source. How the source made its calls: active means hit-call score of the fitted dose curve at least 0.9, where 1 is the maximum; inactive means score below 0.9.
# Read-out: Vascular endothelial growth factor receptor 2 (Homo sapiens) (UniProt P35968)
# Experiment: BSK_4H_VEGFRII: BioMAP Diversity Plus: 4H Assay for Vascular endothelial growth factor receptor 2 (VEGFR2) Biomarker Activity (AID 2283031);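 on AC50: cell-surface VEGFR2 protein level quantified by ELISA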
# Conditions: primary human endothelial cells (HUVEC); actives raise or lower the signal
# Outline: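 Primary human umbilical vein endothelial cells (4H system), 24 h exposure; cell-surface VEGFR2 measured by ELISA. Bidirectional fitting versus DMSO; cytotoxicity checked in parallel by SRB total-protein staining.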
Compound,outcome,AC50
CCS(=O)(=O)c1cccnc1S(=O)(=O)NC(=O)Nc1nc(OC)cc(OC)n1,inactive,–
CCOC1Oc2ccc(OS(C)(=O)=O)cc2C1(C)C (stereo unspecified),inactive,–
O=C(O)CCCOc1ccc(Cl)cc1Cl,inactive,–
CC(C)N(C(=O)COc1nnc(C(F)(F)F)s1)c1ccc(F)cc1,inactive,–
O=C(NC(=O)c1c(F)cccc1F)Nc1ccc(OC(F)(F)C(F)OC(F)(F)F)c(Cl)c1 (stereo unspecified),inactive,–
N#Cc1c(Cl)c(Cl)c(Cl)c(C#N)c1Cl,–,1.44 µM (active)
COC(=O)c1ccccc1S(=O)(=O)NC(=O)N(C)c1nc(C)nc(OC)n1,inactive,–
CNC(=O)Oc1cccc(N=CN(C)C)c1,inactive,–
CCN(CC)C(=O)SCc1ccc(Cl)cc1,inactive,–
Clc1ccccc1-c1nnc(-c2ccccc2Cl)nn1,inactive,–
COC(=O)c1ccccc1CS(=O)(=O)NC(=O)Nc1nc(OC)cc(OC)n1,inactive,–
Cc1cc(C)nc(NC(=O)NS(=O)(=O)c2ccccc2C(=O)OC2COC2)n1,inactive,–
CC1(c2ccc(Oc3ccccc3)cc2)OC(=O)N(Nc2ccccc2)C1=O (stereo unspecified),–,20 µM (active)
CCOc1nc(NC)nc(NC(=O)NS(=O)(=O)c2ccccc2C(=O)OC)n1,inactive,–
CCc1ccc(C(=O)NN(C(=O)c2cc(C)cc(C)c2)C(C)(C)C)cc1,inactive,–
O=[N+]([O-])c1c(Cl)c(Cl)c(Cl)c(Cl)c1Cl,inactive,–
CCC(C)(C)C(=O)OC1=C(c2ccc(Cl)cc2Cl)C(=O)OC12CCCCC2,inactive,–
CCC(C)(NC(=O)c1cc(Cl)c(C)c(Cl)c1)C(=O)CCl (stereo unspecified),–,20 µM (active)
COc1nn(CSP(=S)(OC)OC)c(=O)s1,inactive,–
C#CCN1C(=O)COc2cc(F)c(N3C(=O)C4=C(CCCC4)C3=O)cc21,inactive,–
CC(C)(C)C(O)/C(=C\c1ccc(Cl)cc1Cl)n1cncn1 (stereo unspecified),–,27.4 µM (active)
COP(=O)(OC)OC=C(Cl)Cl,inactive,–
ClC1C(Cl)C(Cl)C(Cl)C(Cl)C1Cl (stereo unspecified),inactive,–
CC1(C)C(C=C(Cl)Cl)C1C(=O)OC(C#N)c1ccc(F)c(Oc2ccccc2)c1 (stereo unspecified),inactive,–
COP(=S)(OC)Oc1ccc([N+](=O)[O-])cc1,inactive,–
CC[C@H](C)[C@H]1O[C@]2(C=C[C@@H]1C)C[C@@H]1C[C@@H](C/C=C(\C)[C@@H](O[C@H]3C[C@H](OC)[C@@H](O[C@H]4C[C@H](OC)[C@@H](O)[C@H](C)O4)[C@H](C)O3)[C@@H](C)/C=C/C=C3\CO[C@@H]4[C@H](O)C(C)=C[C@@H](C(=O)O1)[C@]34O)O2 (tested in a mixture with another compound),–,5.27 µM (active)
